Source: PubChem BioAssay
For some of these results: Results with a measured potency or affinity are listed apart. Active and inactive are the calls of the source. Unless noted, no rule for the calls is given here.

Assays:
[1] = antimalarial activity against Dd2 strain (AID 2302;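 active = growth inhibition above 50% at the single 2 µM test dose, taken to imply half-maximal potency below 2 µM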;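 also: 0% = DMSO untreated growth and 100% = chloroquine plus artemisinin killed control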); settings: P. falciparum Dd2 in RBCs, LDH growth readout, 72 h; at 2 µM; stronger effect = higher value
[2] = HepG2 cytotoxicity, primary screen, cytotoxicity control for P. falciparum antimalarial project, cell-based, ATP luminescence (AID 2303;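 active = inhibition above 50%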;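 also: 0% = DMSO wells and 100% = digitonin-killed cells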); settings: HepG2 viability, 24-48 h, at 10 µM, stronger effect = higher value
[3] = target: L-lactate dehydrogenase (Plasmodium falciparum (isolate CDC / Honduras)) (UniProt Q27743); assay: PfLDH activity inhibition – cell lysate, 3D7 strain, counter-screen for P. falciparum growth inhibition project (AID 2304);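 also: 0% = vehicle and 100% = reference inhibitor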; settings: P. falciparum 3D7 crude extract, LDH APAD/NBT absorbance; at 2 µM; stronger effect = higher value
L-lactate dehydrogenase (Plasmodium falciparum (isolate CDC / Honduras)), sequence (Q27743 whole entry, looked up): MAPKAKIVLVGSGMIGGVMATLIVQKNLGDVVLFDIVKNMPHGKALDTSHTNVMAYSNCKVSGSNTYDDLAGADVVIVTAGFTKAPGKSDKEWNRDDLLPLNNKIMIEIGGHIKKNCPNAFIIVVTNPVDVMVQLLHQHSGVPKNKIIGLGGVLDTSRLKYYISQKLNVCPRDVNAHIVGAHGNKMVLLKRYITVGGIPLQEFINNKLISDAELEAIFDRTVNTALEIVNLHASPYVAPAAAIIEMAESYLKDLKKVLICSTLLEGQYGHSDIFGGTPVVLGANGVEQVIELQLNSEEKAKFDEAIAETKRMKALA

[4] = inhibition of 3D7 malaria parasite growth – strain 3D7 (AID 2306);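 also: 0% = DMSO wells and 100% = chloroquine plus artemisinin control wells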; settings: P. falciparum 3D7 erythrocytic growth, LDH absorbance, 72 h; at 2 µM; stronger effect = higher value
[5] = target: Calcium-dependent protein kinase 1 (Plasmodium falciparum (isolate 3D7)) (UniProt P62344); assay: PfCDPK1 kinase inhibitors, biochemical, TCAMS library (AID 1159585; cut-off not given, nearly all actives have IC50 up to about 0.98 µM;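 also: inhibitors leave more ATP so luminescence rises with inhibition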); settings: recombinant PfCDPK1, Kinase-Glo ATP depletion luminescence
Calcium-dependent protein kinase 1 (Plasmodium falciparum (isolate 3D7)), sequence (P62344 whole entry, looked up): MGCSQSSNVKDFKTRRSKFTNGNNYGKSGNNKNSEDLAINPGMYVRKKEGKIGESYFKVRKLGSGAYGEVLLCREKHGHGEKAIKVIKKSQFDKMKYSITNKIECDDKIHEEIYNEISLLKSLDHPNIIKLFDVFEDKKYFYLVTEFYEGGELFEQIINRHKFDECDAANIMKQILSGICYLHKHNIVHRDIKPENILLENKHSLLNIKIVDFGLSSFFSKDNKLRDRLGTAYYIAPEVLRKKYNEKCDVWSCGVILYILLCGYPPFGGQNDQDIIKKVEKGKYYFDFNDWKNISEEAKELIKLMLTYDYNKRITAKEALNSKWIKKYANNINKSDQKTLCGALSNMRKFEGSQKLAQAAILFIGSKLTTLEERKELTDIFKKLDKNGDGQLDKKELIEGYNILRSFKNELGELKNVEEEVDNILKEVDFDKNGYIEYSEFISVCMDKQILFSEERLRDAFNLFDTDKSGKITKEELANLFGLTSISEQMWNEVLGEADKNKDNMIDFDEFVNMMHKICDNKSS

[6] = target: Plasmodium falciparum protein kinase 6 (PK6, PF3D7_1337100) (UniProt Q8IDW1); assay: PfPK6 kinase inhibitors, biochemical, TCAMS library (AID 1159586); settings: recombinant PfPK6, Kinase-Glo ATP depletion luminescence
Plasmodium falciparum protein kinase 6 (PK6, PF3D7_1337100), sequence (Q8IDW1 1-305): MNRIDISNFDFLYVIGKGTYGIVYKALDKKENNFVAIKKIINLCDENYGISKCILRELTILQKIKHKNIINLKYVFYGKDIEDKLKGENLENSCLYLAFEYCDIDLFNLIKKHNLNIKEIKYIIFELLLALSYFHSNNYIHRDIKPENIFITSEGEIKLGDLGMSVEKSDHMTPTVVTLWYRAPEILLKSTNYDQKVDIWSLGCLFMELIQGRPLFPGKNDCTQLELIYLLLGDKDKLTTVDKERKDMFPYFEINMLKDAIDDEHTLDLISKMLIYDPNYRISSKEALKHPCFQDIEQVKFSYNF

[7] = target: Protein kinase 7 (PK7), Plasmodium falciparum 3D7 (PF3D7_0213400) (UniProt Q7YTF7); assay: inhibition of Plasmodium PK7 catalytic activity – biochemical, TCAMS antimalarial set, Kinase-Glo luminescence (AID 1159587); settings: recombinant PfPK7, Kinase-Glo ATP depletion luminescence
Protein kinase 7 (PK7), Plasmodium falciparum 3D7 (PF3D7_0213400), sequence (Q7YTF7 1-343): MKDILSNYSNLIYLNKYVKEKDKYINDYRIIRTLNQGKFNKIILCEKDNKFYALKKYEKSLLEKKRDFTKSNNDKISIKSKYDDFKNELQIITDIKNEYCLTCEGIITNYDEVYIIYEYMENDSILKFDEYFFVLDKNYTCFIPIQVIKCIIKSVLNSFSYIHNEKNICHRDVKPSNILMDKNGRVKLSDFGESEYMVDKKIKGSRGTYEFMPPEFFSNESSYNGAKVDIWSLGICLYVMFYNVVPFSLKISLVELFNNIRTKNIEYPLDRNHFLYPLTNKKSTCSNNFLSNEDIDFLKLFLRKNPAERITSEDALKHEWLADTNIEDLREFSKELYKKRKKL

[8] = target: Calcium-dependent protein kinase 4 (Plasmodium falciparum (isolate 3D7)) (UniProt Q8IBS5); assay: PfCDPK4 kinase inhibitors, biochemical, TCAMS library (AID 1159588; cut-off not given, nearly all actives have IC50 up to about 0.91 µM); settings: recombinant PfCDPK4, Kinase-Glo ATP depletion luminescence
Calcium-dependent protein kinase 4 (Plasmodium falciparum (isolate 3D7)), sequence (Q8IBS5 whole entry, looked up): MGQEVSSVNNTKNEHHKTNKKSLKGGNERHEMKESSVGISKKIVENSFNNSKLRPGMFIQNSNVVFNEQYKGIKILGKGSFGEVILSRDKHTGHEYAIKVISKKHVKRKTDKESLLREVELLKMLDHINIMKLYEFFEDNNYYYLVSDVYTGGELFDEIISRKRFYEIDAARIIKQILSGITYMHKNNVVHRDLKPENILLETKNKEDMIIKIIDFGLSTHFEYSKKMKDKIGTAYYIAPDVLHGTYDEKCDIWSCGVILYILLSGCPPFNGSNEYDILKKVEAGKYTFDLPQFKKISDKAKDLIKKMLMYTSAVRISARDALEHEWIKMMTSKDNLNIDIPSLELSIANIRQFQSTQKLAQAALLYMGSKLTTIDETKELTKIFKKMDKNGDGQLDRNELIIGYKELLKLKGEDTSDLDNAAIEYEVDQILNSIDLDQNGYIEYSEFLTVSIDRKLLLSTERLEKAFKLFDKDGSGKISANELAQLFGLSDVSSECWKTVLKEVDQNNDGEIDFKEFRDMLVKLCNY

Cc1cccc2sc(N(CCCn3ccnc3)C(=O)C=Cc3cccs3)nc12
inactive: growth inhibition [1] 9% | inhibition [2] -6% | inhibition [3] 2% | outcome [5] | outcome [6] | outcome [7] | outcome [8]
active: growth inhibition [4] 91%

O=[N+]([O-])c1ccccc1C=NNc1ccnc2ccc(C(F)(F)F)cc12
inactive: growth inhibition [1] 36% | inhibition [2] 6% | inhibition [3] -3% | outcome [5] | outcome [6] | outcome [7] | outcome [8]
active: growth inhibition [4] 100%

COc1cc(Cc2cnc(N)nc2N)cc(OC)c1OCCCCC(=O)O
active: growth inhibition [4] 88%
inactive: growth inhibition [1] -1% | inhibition [2] -4% | inhibition [3] -4% | outcome [5] | outcome [6] | outcome [7] | outcome [8]

Cc1ccc(NC(=O)Nc2cccc(Cl)c2)cc1-c1ccc(C(=O)Nc2ccncc2)cc1
active: inhibition [2] 67% | growth inhibition [4] 97%
inactive: growth inhibition [1] 49% | inhibition [3] -1% | outcome [5] | outcome [6] | outcome [7] | outcome [8]

CN(C)c1ccc(CN2CCC(NC(=O)c3ccc(-c4cccc(C(F)(F)F)c4)s3)CC2)cc1
inactive: growth inhibition [1] 40% | inhibition [3] -4% | outcome [5] | outcome [6] | outcome [7] | outcome [8]
active: inhibition [2] 90% | growth inhibition [4] 97%

Nc1c2c(nc3ccc(NC(=O)CCCCCCc4ccccc4)cc13)CCCC2
inactive: inhibition [3] 4% | outcome [5] | outcome [6] | outcome [7] | outcome [8]
active: growth inhibition [1] 90% | inhibition [2] 100% | growth inhibition [4] 100%

O=C(Nc1ccc(F)c(C(F)(F)F)c1)N[C@H]1CCN(CCCCCNC(=O)[C@@H]2C[C@H]2c2ccc(Cl)c(Cl)c2)C1
inactive: growth inhibition [1] 0% | inhibition [2] 46% | inhibition [3] 7% | outcome [5] | outcome [6] | outcome [7] | outcome [8]
active: growth inhibition [4] 90%

COc1cccc(C(=O)Nc2sc3c(c2C(N)=O)CCCC3)c1OC
active: growth inhibition [4] 99%
inactive: growth inhibition [1] 8% | inhibition [2] 6% | inhibition [3] -2% | outcome [5] | outcome [6] | outcome [7] | outcome [8]

CCOC(=O)c1ccc(COc2ccc(C)nc2)cc1
active: growth inhibition [4] 100%
inactive: growth inhibition [1] -7% | inhibition [2] 14% | inhibition [3] -8% | outcome [5] | outcome [6] | outcome [7] | outcome [8]

Cc1ccc2[nH]c3c(c2c1)CC(C(=O)NCCC(C)C)NC31CCN(Cc2ccccc2)CC1 (centres undefined)
inactive: inhibition [2] 15% | inhibition [3] 6% | outcome [5] | outcome [6] | outcome [7] | outcome [8]
active: growth inhibition [1] 50% | growth inhibition [4] 95%

Cc1[nH]c(C)c(-c2ccc(-c3ccccc3Cl)nc2)c(=O)c1Cl
inactive: inhibition [2] -1% | inhibition [3] -5% | outcome [5] | outcome [6] | outcome [7] | outcome [8]
active: growth inhibition [1] 97% | growth inhibition [4] 98%

CCCCC1(NC(=O)[C@@H](Nc2ccc(C#N)c3ccccc23)C2CCCCC2)CCCCC1
inactive: inhibition [2] 8% | inhibition [3] 0% | outcome [5] | outcome [6] | outcome [7] | outcome [8]
active: growth inhibition [1] 84% | growth inhibition [4] 91%

Cc1[nH]c(C)c(-c2ccc(OCCOc3ccc(C(F)(F)F)cn3)cc2)c(=O)c1Br
inactive: inhibition [2] 25% | inhibition [3] 3% | outcome [5] | outcome [6] | outcome [7] | outcome [8]
active: growth inhibition [1] 97% | growth inhibition [4] 97%

CCc1sc(-c2cc(Cl)ccc2OC)nc1C(=O)NCCN1CCCCC1
active: growth inhibition [4] 100%
inactive: growth inhibition [1] 28% | inhibition [2] 3% | inhibition [3] 2% | outcome [5] | outcome [6] | outcome [7] | outcome [8]

CCCc1c(C(=O)OCC)c2cc(O)ccc2n1-c1ccc(OC)cc1
active: growth inhibition [1] 99% | growth inhibition [4] 100%
inactive: inhibition [2] -2% | inhibition [3] 0% | outcome [5] | outcome [6] | outcome [7] | outcome [8]

CN(C)CCOc1ccc(-c2cc(-c3ccncc3)c(-c3ccc(Cl)c(O)c3)o2)cc1
active: growth inhibition [1] 93% | growth inhibition [4] 99%
inactive: inhibition [2] 0% | inhibition [3] -5% | outcome [5] | outcome [6] | outcome [7] | outcome [8]

COc1ccc2nccc([C@@H](O)CN3CCC(NC(=O)c4ccc(OC)c(N)c4)CC3)c2c1
active: growth inhibition [4] 93%
inactive: growth inhibition [1] 0% | inhibition [2] 9% | inhibition [3] -3% | outcome [5] | outcome [6] | outcome [7] | outcome [8]

CCCc1cc(Cc2cnc(N)nc2N)cc(CC)c1O
active: inhibition [2] 56% | growth inhibition [4] 87%
inactive: growth inhibition [1] -3% | inhibition [3] -3% | outcome [5] | outcome [6] | outcome [7] | outcome [8]

Cc1cc(N[C@@H](CC(C)C)C(=O)NC2CCCC2)nc(NCC2CCCCC2)n1
inactive: inhibition [2] 8% | inhibition [3] 0% | outcome [5] | outcome [6] | outcome [7] | outcome [8]
active: growth inhibition [1] 88% | growth inhibition [4] 101%

CCOc1cc(Cc2cnc(N)nc2N)cc(OCC)c1OCCCCC(=O)OC
inactive: growth inhibition [1] 0% | inhibition [2] -12% | inhibition [3] 0% | outcome [5] | outcome [6] | outcome [7] | outcome [8]
active: growth inhibition [4] 95%

CCN(CC)CCCN(Cc1ccc(-c2ccc(C(F)(F)F)cc2)cc1)C(=O)Cn1c(SCc2cccc(F)c2F)cc(=O)c2ccccc21
active: growth inhibition [1] 82% | growth inhibition [4] 87%
inactive: inhibition [2] 45% | inhibition [3] 7% | outcome [5] | outcome [6] | outcome [7] | outcome [8]

CCCCCCNC(=O)C1Cc2c([nH]c3ccc(F)cc23)C2(CCN(Cc3ccccc3)CC2)N1 (centres undefined)
active: growth inhibition [4] 97%
inactive: growth inhibition [1] 39% | inhibition [2] 11% | inhibition [3] -1% | outcome [5] | outcome [6] | outcome [7] | outcome [8]

COc1c(C2CCN(CCCCNC(=O)c3ccc(-c4ccc(Cl)cc4)c(OCCN(C)C)c3)CC2)ccc2c1CCCC2
inactive: inhibition [3] 2% | outcome [5] | outcome [6] | outcome [7] | outcome [8]
active: growth inhibition [1] 86% | inhibition [2] 100% | growth inhibition [4] 101%

CSc1ccc(NC(=O)Nc2cc(C)nc3ccccc23)cc1
active: growth inhibition [4] 100%
inactive: growth inhibition [1] 23% | inhibition [2] 7% | inhibition [3] 1% | outcome [5] | outcome [6] | outcome [7] | outcome [8]

Cc1cccc(C(=O)N2CCN(Cc3cccc(NC(=O)c4cccs4)c3)CC2)c1
inactive: inhibition [2] 5% | inhibition [3] 0% | outcome [5] | outcome [6] | outcome [7] | outcome [8]
active: growth inhibition [1] 95% | growth inhibition [4] 95%

Cc1ccc(C)c(S(=O)(=O)NCC2CCN(Cc3ccc(O)cc3)CC2)c1
active: growth inhibition [1] 57% | growth inhibition [4] 87%
inactive: inhibition [2] 16% | inhibition [3] -6% | outcome [5] | outcome [6] | outcome [7] | outcome [8]

O=C(N[C@H]1CCN(Cc2ccc(OC3CCN(Cc4ccccc4)CC3)c(Cl)c2)C1)c1ccc(Cl)c(Cl)c1
active: inhibition [2] 59% | growth inhibition [4] 99%
inactive: growth inhibition [1] 11% | inhibition [3] 0% | outcome [5] | outcome [6] | outcome [7] | outcome [8]

COc1ccc(C(=O)N2CCC(CN3CCOC(c4ccccc4)(c4ccccc4)C3)CC2)cc1
inactive: inhibition [2] 19% | inhibition [3] 5% | outcome [5] | outcome [6] | outcome [7] | outcome [8]
active: growth inhibition [1] 96% | growth inhibition [4] 95%

COc1cc2nccc(Nc3ccc(OCc4ccccc4)cc3)c2cc1OC
inactive: inhibition [2] 35% | inhibition [3] 1% | outcome [5] | outcome [6] | outcome [7] | outcome [8]
active: growth inhibition [1] 99% | growth inhibition [4] 101%

COc1ccc(C2CCN(CCCCNC(=O)c3ccc(NC(=O)c4ccc(Cl)cc4)cc3)C2)c(OC)c1 (centres undefined)
inactive: growth inhibition [1] -1% | inhibition [2] 18% | inhibition [3] 2% | outcome [5] | outcome [6] | outcome [7] | outcome [8]
active: growth inhibition [4] 84%

COc1ccc(CNC(=O)NC2CCN(c3ccnc(Nc4cc(OC)c(OC)c(OC)c4)n3)C2)cc1 (centres undefined)
active: growth inhibition [1] 90% | growth inhibition [4] 91%
inactive: inhibition [2] -2% | inhibition [3] 3% | outcome [5] | outcome [6] | outcome [7] | outcome [8]

Cc1ccc(C(=O)Nc2ccc(Nc3ccnc4cc(-c5nccs5)ccc34)cc2O)cc1
active: growth inhibition [1] 100% | inhibition [2] 100% | growth inhibition [4] 100%
inactive: inhibition [3] 3% | outcome [5] | outcome [6] | outcome [7] | outcome [8]

COc1ccc(C)c(Nc2ccnc(Nc3cccc(-c4nc5ccccc5[nH]4)c3)n2)c1
inactive: growth inhibition [1] 35% | inhibition [2] 27% | inhibition [3] -1% | outcome [5] | outcome [6] | outcome [7] | outcome [8]
active: growth inhibition [4] 98%

c1cc(-c2nc3ccccc3[nH]2)nc(-c2nc3ccccc3[nH]2)c1
active: growth inhibition [4] 87%
inactive: growth inhibition [1] 24% | inhibition [2] 7% | inhibition [3] 0% | outcome [5] | outcome [6] | outcome [7] | outcome [8]

CS(=O)(=O)NCCCNCc1cccc(-c2cccc(-c3nc4ccc(F)cc4[nH]3)c2)c1
active: growth inhibition [4] 100%
inactive: growth inhibition [1] 5% | inhibition [2] 4% | inhibition [3] -13% | outcome [5] | outcome [6] | outcome [7] | outcome [8]

CC(=O)Nc1cc(C(=O)Nc2ccc(C3=NCCN3)cc2)ccc1C(=O)Nc1ccc(C2=NCCN2)cc1
inactive: inhibition [2] 12% | inhibition [3] -3% | outcome [5] | outcome [6] | outcome [7] | outcome [8]
active: growth inhibition [1] 92% | growth inhibition [4] 96%

c1ccc(Cn2nnnc2-c2cccc(Nc3ccnc4cc(-c5nccs5)ccc34)c2)cc1
inactive: growth inhibition [1] 46% | inhibition [3] -4% | outcome [5] | outcome [6] | outcome [7] | outcome [8]
active: inhibition [2] 51% | growth inhibition [4] 87%

COc1ccc(C2C(C(=O)Nc3cc(C)ccc3OC)c3ccccc3C(=O)N2C)cc1 (centres undefined)
inactive: growth inhibition [1] 3% | inhibition [2] 3% | inhibition [3] 1% | outcome [5] | outcome [6] | outcome [7] | outcome [8]
active: growth inhibition [4] 86%
